Screens from PubChem BioAssay.
VACV mCherry inh – inhibitors of vaccinia virus infection (mCherry reporter signal); Vaccinia virus mCherry reporter infection, fluorescence; hit rate 0.63% among 310,000; Potency, µM (highest dose often 36.5 µM), most hits filed as inhibitors; calls by dose curve; tested in A549 cells; further: nearly all actives have a fitted effect of over 35% in size
Pf growth 96h – P. falciparum growth inhibition at 96 hours; Potency, µM (doses to about 28.7 µM), hits mostly inhibitors; hit rate 6.9% among 320,000; AID 504834; P. falciparum luciferase reporter growth, 96 h
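P. falciparum expressing integrated firefly luciferase, in erythrocytes at 2% hematocrit, 0.05% parasitemia, incubated with compounds 96 h at 37 C, 5% CO2. Growth inhibition read as loss of luminescence; two-generation exposure targets delayed-death apicoplast inhibitors.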
Pf growth 48h – inhibits P. falciparum growth in the first generation, 48 h; hit rate 5.9% among 310,000; Potency, µM (highest dose often 28.7 µM), hits mostly inhibitors; P. falciparum luciferase growth in erythrocytes, 48 h
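In quantitative HTS format, infected erythrocytes bearing luciferase-reporter parasites were treated for a single generation at 37 C. Luminescence after adding detection reagent served as the growth measure.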
AMA1-RON2 inh – inhibitors of Plasmodium falciparum AMA1-RON2 interaction; Potency, µM (highest dose often 58.2 µM), usual class: inhibitors; hit rate 0.2% among 360,000; AlphaScreen AMA1-biotinylated RON2 peptide binding; further: nearly all actives have a fitted effect of over 45% in size
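AMA1 (3D7) with his tag at 25 nM final met compounds first, then biotinylated RON2 peptide at 25 nM; detection used donor plus acceptor beads, 10 µg/mL apiece, read by AlphaScreen after 30 min at room temperature.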
VACV Venus inh – inhibitors of vaccinia virus (Venus reporter); Vaccinia virus Venus reporter expression, fluorescence; Potency, µM (doses to about 36.5 µM), hits mostly inhibitors; hit rate 0.46% among 330,000; calls by dose curve; tested in A549 cells; further: nearly all actives have a fitted effect of over 30% in size
Each line names hits and unclear results; the compound was inactive in the other large screens. The list is not random: actives were taken first. Their share in the collection is about 8.7%. Unless noted, the call rests on the fitted dose curve; in most records, active means well fitted curve in the direction sought with a large enough effect; inconclusive means small, poorly fitted or top-dose-only effect, or another doubt; inactive means no such curve, though single readings can be large; an effect the other way counts as inactive or inconclusive.

c1ccc2oc(Cc3ccc(Cc4nc5ccccc5o4)cc3)nc2c1	Pf growth 96h 13µM (no result: VACV mCherry inh, VACV Venus inh)
CCN(CC)S(=O)(=O)c1ccc2c(c1)nc(CCC(=O)Nc1ccc(N3CCOCC3)cc1)n2C	Pf growth 96h inconclusive, Pf growth 48h 15µM
COc1ccc(C)cc1S(=O)(=O)N(CC(=O)Nc1cccc([N+](=O)[O-])c1)c1cc(C)cc(C)c1	Pf growth 96h inconclusive, Pf growth 48h inconclusive
O=C(CCCn1ncn2c(cc3occc32)c1=O)NCc1cccc(Cl)c1	Pf growth 96h inconclusive, Pf growth 48h inconclusive (no result: VACV mCherry inh, VACV Venus inh)
O=C(CSc1cccc[n+]1[O-])C12CC3CC(CC(C3)C1)C2	Pf growth 96h 4.1µM
O=C(c1cc[n+]([O-])cc1)N1CCc2c([nH]c3ccccc23)C1c1ccccc1Cl (stereo not drawn)	Pf growth 48h inconclusive
CCOc1cc(CNc2ccc(N(C)C)cc2)cc(Br)c1OCC(=O)NC(C)(C)C	Pf growth 96h inconclusive, Pf growth 48h 0.66µM, AMA1-RON2 inh 25µM (no result: VACV mCherry inh)
CCOC(=O)c1ccc(Nc2cc(C)nc(N3CCOCC3)n2)cc1	VACV mCherry inh 10µM, Pf growth 96h inconclusive, Pf growth 48h inconclusive, VACV Venus inh 12.6µM
COc1ccc(Nc2cc(C(=O)NCCCN3CCOCC3)c3ccccc3n2)cc1	none (no result: VACV mCherry inh, VACV Venus inh)
CC(=O)N1CCc2cc(Br)cc(S(=O)(=O)N3CCN(c4cccc(C(F)(F)F)c4)CC3)c21	none (no result: Pf growth 96h, Pf growth 48h, AMA1-RON2 inh)
CCOc1cc(CNc2cccc3ccccc23)cc(Br)c1OCC(=O)NC(C)(C)C	Pf growth 96h 9.3µM (no result: Pf growth 48h)
COc1ccc(-c2nn(-c3ccccc3)cc2C(=O)N2CCN(S(=O)(=O)c3ccccc3C#N)CC2)cc1	Pf growth 96h 9.3µM, Pf growth 48h inconclusive
Cc1nc(=O)c(-c2ccccc2)c(C)n1-c1ccc(S(N)(=O)=O)cc1	none (no result: Pf growth 96h)
CCOc1ccccc1NC(=O)CSc1ccc2nnc(CCNS(=O)(=O)c3ccccc3)n2n1	none (no result: Pf growth 96h, Pf growth 48h, AMA1-RON2 inh)
COc1cc(NC(=O)c2cc(C(C)C)on2)c(OC)cc1Cl	Pf growth 48h 13µM
COCCCN1C(=O)c2ccc(C(=O)Nc3ccccc3Cl)cc2C1=O	Pf growth 96h inconclusive (no result: VACV mCherry inh, VACV Venus inh)
Fc1ccc(-c2cc3nc(-c4ccccc4)cc(N4CCOCC4)n3n2)cc1	none (no result: Pf growth 48h)
CCOc1ccc(-n2c(SCC(=O)N3CCCCC3)nc3c([nH]c4ccccc43)c2=O)cc1	none (no result: Pf growth 96h, Pf growth 48h, AMA1-RON2 inh)
COc1ccc(NC(=O)c2cc(C(C)C)on2)c(OC)c1	Pf growth 96h inconclusive
COc1ccc(S(=O)(=O)N2CCCCC2)cc1NC(=O)CCc1cc(OC)c(OC)c(OC)c1	none (no result: VACV mCherry inh, Pf growth 96h, Pf growth 48h, VACV Venus inh)
O=C1C=CC2=C3c4cc(O)c(O)cc4C[C@]3(O)COC2=C1	none (no result: Pf growth 96h, Pf growth 48h, AMA1-RON2 inh)
COc1ccc(N(CC(=O)NCc2cccnc2)S(=O)(=O)c2ccccc2[N+](=O)[O-])c(OC)c1	none
O=C(C1CCCN(S(=O)(=O)c2cccc3nsnc23)C1)N1CCN(c2ccccc2F)CC1 (stereo not drawn)	none (no result: Pf growth 96h, Pf growth 48h, AMA1-RON2 inh)
CC1=CC(C)C(CN(CCC[N+](C)(C)C)C(=O)Nc2ccccc2)C(C)C1 (stereo not drawn)	Pf growth 96h 12µM, Pf growth 48h inconclusive
COc1ccc(C(=O)Nc2ccc(NC(C)=O)cc2)cc1S(=O)(=O)N(C)Cc1ccccc1	Pf growth 96h 4.7µM, Pf growth 48h inconclusive (no result: VACV mCherry inh, VACV Venus inh)
CCOc1ccccc1N(C(=O)c1ccccc1Cl)C1=NC(C)(C)CS1	Pf growth 96h inconclusive, Pf growth 48h inconclusive
CNC(=O)OC(C)CNS(=O)(=O)c1ccc(C)cc1 (stereo not drawn)	Pf growth 96h 11.7µM
CCOc1cccc(CN2CCCC(CCC(=O)NCc3ccccc3F)C2)c1O (stereo not drawn)	Pf growth 96h 1.47µM, Pf growth 48h inconclusive
CN1CCN(C(c2ccc(Cl)cc2)c2cc(Cl)c3cccnc3c2O)CC1 (stereo not drawn)	Pf growth 96h inconclusive, Pf growth 48h inconclusive
O=C(Cc1ccc([N+](=O)[O-])cc1)Nc1ccc2c(c1)OCO2	none
CCOc1cc(CNc2ccc(N3CCOCC3)cc2)cc(Br)c1OCC	Pf growth 96h inconclusive, Pf growth 48h inconclusive, AMA1-RON2 inh 14µM
CCn1nc(-c2cccs2)nc2c(=O)n(C)c(=O)nc1-2	VACV Venus inh 0.794µM (no result: VACV mCherry inh, Pf growth 96h)
Cc1oc(-c2ccc(Cl)cc2)nc1CSc1nnc(C)n2c1cc1sccc12	none (no result: Pf growth 96h, Pf growth 48h, AMA1-RON2 inh)
Cc1ccc(S(=O)(=O)N2CCCCC2)cc1NC(=O)CCOc1ccccc1	VACV mCherry inh inconclusive, Pf growth 96h inconclusive, VACV Venus inh inconclusive
CCOc1ccc(C(NC(=O)CC)c2c(O)ccc3ccccc23)cc1 (stereo not drawn)	Pf growth 96h inconclusive, Pf growth 48h 13.1µM (no result: VACV mCherry inh, VACV Venus inh)
CC(C)c1ccccc1NC(=O)COC(=O)c1c2c(nc3ccccc13)CCN(Cc1ccccc1)C2	Pf growth 96h 13µM, Pf growth 48h 8.3µM (no result: VACV mCherry inh, VACV Venus inh)
CCN(CC)C(C(=O)Nc1ccc(C(C)C)cc1)c1ccc2c(c1)OCO2 (stereo not drawn)	Pf growth 48h 8.3µM
CC(Nc1ccc(-c2nc(-c3ccncc3)no2)cc1[N+](=O)[O-])c1ccccc1 (stereo not drawn)	none (no result: Pf growth 96h, Pf growth 48h, AMA1-RON2 inh)
